Test results: PubChem BioAssay (Tox21)
Several values for one entry are separate records, joined by “and”; a condition that tells them apart may be missing. Equal values may be shown once. Results filed as inconclusive are left out. A call without a number means that no potency is given here. More than one record can exist for a structure, and the calls need not agree. Activity calls are given as the source filed them. Unless noted, calls come from the whole dose curve; as a rule, active = well fitted curve in the direction sought with a large enough effect in the repeat runs; inconclusive = weak or mixed curves; inactive = no such curve, though single readings can be large; an effect the other way counts as inactive or inconclusive.

What was measured:
[1] = qHTS assay to identify small molecule antagonists of the estrogen related receptor (ERR) signaling pathway from Tox21 library - cell viability counter screen (AID 1224834); note: nearly all actives have a fitted effect of over 30% in size; note: potency is the fitted concentration of half-maximal effect
Method in brief: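 In this quantitative HTS format, ERR cells receive compounds in DMSO and are incubated for 17.5 h at 37 C. Live-cell protease activity is then detected with CellTiter-Fluor.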

[2] = target: Luciferin 4-monooxygenase (Photinus pyralis) (UniProt P08659); assay: qHTS assay to identify small molecule inhibitors of firefly luciferase (AID 1224835); note: nearly all actives have a fitted effect of over 25% in size; note: potency is the fitted concentration of half-maximal effect; for activity change, negative = inhibition: series mostly up to about 120 µM
Chain of Luciferin 4-monooxygenase (Photinus pyralis) (P08659 whole entry, looked up): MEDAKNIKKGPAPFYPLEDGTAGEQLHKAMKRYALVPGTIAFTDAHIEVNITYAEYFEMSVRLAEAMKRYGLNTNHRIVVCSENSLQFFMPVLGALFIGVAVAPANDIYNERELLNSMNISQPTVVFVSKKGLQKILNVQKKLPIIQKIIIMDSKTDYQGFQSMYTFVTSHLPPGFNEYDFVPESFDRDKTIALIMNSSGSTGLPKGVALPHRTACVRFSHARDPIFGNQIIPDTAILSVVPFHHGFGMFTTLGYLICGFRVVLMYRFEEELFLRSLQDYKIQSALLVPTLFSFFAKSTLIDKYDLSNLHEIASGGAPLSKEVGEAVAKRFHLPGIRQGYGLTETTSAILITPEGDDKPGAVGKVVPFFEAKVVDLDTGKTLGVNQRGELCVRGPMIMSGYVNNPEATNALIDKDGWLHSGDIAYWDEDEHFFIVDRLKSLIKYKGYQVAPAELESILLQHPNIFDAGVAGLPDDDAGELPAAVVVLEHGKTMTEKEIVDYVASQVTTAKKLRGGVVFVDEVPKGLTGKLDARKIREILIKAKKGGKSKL
Method in brief: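 Biochemical qHTS: compounds run as interplate titrations against purified firefly enzyme, with D-luciferin and ATP each at its KM concentration. Light output recorded by CCD imaging.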

[3] = qHTS assay to identify small molecule agonists of the constitutive androstane receptor (CAR) signaling pathway - cell viability counter screen (AID 1224836); note: nearly all actives have a fitted effect of over 45% in size; note: potency is the fitted concentration of half-maximal effect
Method in brief: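 HepG2 cells stably carrying hCAR and a CYP2B6-2.2kb reporter were plated 4 h, then given compounds at 15 concentrations plus PK11195 (final 0.75 uM). After 23 h at 37 C, viability was read by CellTiter-Fluor fluorescence.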

[4] = qHTS assay to identify small molecule antagonists of the constitutive androstane receptor (CAR) signaling pathway - cell viability counter screen (AID 1224837); note: series mostly up to about 92 µM; nearly all actives have a fitted effect of over 45% in size
Method in brief: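 In quantitative HTS format, compounds at 15 concentrations were applied to HepG2 cells double-transfected with hCAR and CYP2B6-2.2kb under 50 nM CITCO stimulation; live-cell protease activity was read after 23 hr via CellTiter-Fluor.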

[5] = target: Nuclear receptor subfamily 1 group I member 3 (Homo sapiens) (UniProt Q14994); assay: qHTS assay to identify small molecule antagonists of the constitutive androstane receptor (CAR) signaling pathway (AID 1224838); note: nearly all actives have a fitted effect of over 40% in size; note: potency is the fitted concentration of half-maximal effect
Chain of Nuclear receptor subfamily 1 group I member 3 (Homo sapiens) (Q14994 whole entry, looked up): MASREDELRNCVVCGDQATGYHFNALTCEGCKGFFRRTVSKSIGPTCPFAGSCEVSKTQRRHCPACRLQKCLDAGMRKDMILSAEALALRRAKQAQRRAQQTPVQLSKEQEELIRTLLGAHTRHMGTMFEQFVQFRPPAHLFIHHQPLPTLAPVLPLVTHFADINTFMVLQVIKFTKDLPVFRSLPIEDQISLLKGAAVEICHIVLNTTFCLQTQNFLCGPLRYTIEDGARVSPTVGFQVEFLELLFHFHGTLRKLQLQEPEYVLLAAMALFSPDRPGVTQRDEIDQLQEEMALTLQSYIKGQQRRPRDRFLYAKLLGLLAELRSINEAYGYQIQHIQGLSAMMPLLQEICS
Method in brief: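 CITCO-stimulated (50 nM final) HepG2 cells stably transfected with hCAR and CYP2B6-2.2kb luciferase were exposed to compounds at 15 concentrations for 24 h at 37 C/5% CO2. A luciferase reagent was added and luminescence recorded after 30 min.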

[6] = target: Nuclear receptor subfamily 1 group I member 3 (Homo sapiens) (UniProt Q14994); assay: qHTS assay to identify small molecule agonists of the constitutive androstane receptor (CAR) signaling pathway (AID 1224839); note: nearly all actives have a fitted effect of over 15% in size; note: potency is the fitted concentration of half-maximal effect
Method in brief: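 HepG2 cells stably expressing hCAR and a CYP2B6-2.2kb luciferase reporter were treated with compounds at 15 concentrations plus 0.75 uM PK11195 (final) for 24 h at 37 C; luminescence was read after ONE-Glo addition.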

[7] = qHTS assay to identify small molecule antagonists of the estrogen related receptor signaling pathway with the pleiotropic PPARgamma coactivator (PGC) from Tox21 10K library - cell viability counter screen (AID 1224840; active = well fitted cell-killing curve with a large enough effect in the repeat runs, not every such curve was filed as active; note: nearly all actives have a fitted effect of over 40% in size; note: potency is the fitted concentration of half-maximal effect)
Method in brief: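 Viability counter screen, PGC/ERR cells: 17.5 h compound exposure at 37 C, CellTiter-Fluor fluorescence endpoint.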

[8] = target: Thyrotropin receptor (Homo sapiens) (UniProt P16473); assay: qHTS assay to identify small molecule agonists of the thyroid stimulating hormone receptor (TSHR) signaling pathway (AID 1224843; calls by dose curve; note: nearly all actives have a fitted effect of over 45% in size)
Chain of Thyrotropin receptor (Homo sapiens) (P16473 whole entry, looked up): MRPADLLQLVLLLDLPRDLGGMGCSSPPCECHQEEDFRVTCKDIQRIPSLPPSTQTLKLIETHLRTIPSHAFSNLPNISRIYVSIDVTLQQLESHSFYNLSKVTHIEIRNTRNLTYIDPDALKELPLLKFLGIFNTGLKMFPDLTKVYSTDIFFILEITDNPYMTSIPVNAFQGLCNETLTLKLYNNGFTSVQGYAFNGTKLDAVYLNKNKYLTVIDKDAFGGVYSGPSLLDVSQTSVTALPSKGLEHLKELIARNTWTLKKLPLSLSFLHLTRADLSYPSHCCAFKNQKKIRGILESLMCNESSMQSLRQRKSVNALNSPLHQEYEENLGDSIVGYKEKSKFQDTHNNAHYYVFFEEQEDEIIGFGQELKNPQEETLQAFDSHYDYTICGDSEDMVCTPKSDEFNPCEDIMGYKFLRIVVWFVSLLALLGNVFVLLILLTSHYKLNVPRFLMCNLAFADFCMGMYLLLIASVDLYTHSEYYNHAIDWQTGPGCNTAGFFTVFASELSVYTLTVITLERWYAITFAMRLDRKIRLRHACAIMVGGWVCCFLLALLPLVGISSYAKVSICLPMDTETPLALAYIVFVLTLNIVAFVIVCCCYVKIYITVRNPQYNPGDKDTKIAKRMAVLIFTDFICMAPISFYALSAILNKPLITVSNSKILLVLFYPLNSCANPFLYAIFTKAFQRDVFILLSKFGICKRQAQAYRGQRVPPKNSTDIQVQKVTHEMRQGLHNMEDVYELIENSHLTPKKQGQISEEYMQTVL
Method in brief: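 Agonist-mode screen: TSHR HEK293 cells received test chemicals for half an hour at room temperature, then HTRF cAMP detection reagents for one hour prior to fluorescence measurement. Each chemical ran as a 15-concentration series, triplicated.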

[9] = qHTS assay to identify small molecule antagonists of the estrogen related receptor signaling pathway with the pleiotropic PPARgamma coactivator (PGC) from Tox21 10K library (AID 1224841; call rule not given here; note: actives are mostly falling curves and most rising ones were filed inactive; nearly all actives have a fitted effect of over 50% in size; note: potency is the fitted concentration of half-maximal effect)
Method in brief: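 In the PGC/ERR line, DMSO solutions of test chemicals are pin-delivered to 2,000 cells/well six hours after dispensing. Following eighteen hours' incubation, One-Glo reagent is added and luminescence recorded.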

[10] = qHTS assay to identify small molecule agonists of the estrogen related receptor signaling pathway with the pleiotropic PPARgamma coactivator (PGC) from Tox21 10K library (AID 1224842); note: nearly all actives have a fitted effect of over 15% in size
Method in brief: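 PGC/ERR reporter cell line, 2,000 cells per well, incubated 6 h at 37 C before 23 nL compound in DMSO was added. After 18 h at 37 C, One-Glo luminescence read following 30 min at room temperature.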

Structure (SMILES)	Potency [1]	Potency [2]	Potency [3]	Potency [4]	Potency [5]	Potency [6]	Potency [7]	Potency [8]	activity change, negative = inhibition [2]	Potency [9]	Potency [10]
OCC(CO)(CO)CO	inactive	inactive	inactive	inactive	inactive	inactive	inactive	inactive			
C[Si](C)(C)N[Si](C)(C)C	inactive	inactive	inactive	inactive	inactive		inactive	inactive			
Cc1ccccc1C=O	inactive	inactive	inactive	inactive	inactive		inactive	inactive			
O=C1O[C@H]([C@H](O)CO)C(O)=C1O	inactive	inactive	inactive	inactive		inactive	inactive	inactive			
CN1CCCC1=O	inactive	inactive	inactive	inactive			inactive				
CC(C)c1ccc(C(C)C)cc1	inactive	inactive	inactive	inactive	inactive		inactive	inactive			
CC/C=C(\C(=O)N[C@@H]1C(=O)N2C(C(=O)OCOC(=O)C(C)(C)C)=C(COC(N)=O)CS[C@H]12)c1csc(N)n1	inactive	inactive	inactive	inactive	inactive		inactive	inactive			
CC(=O)C(C)C	inactive	inactive	inactive	inactive							
CCCCCCCCCCCC(=O)N(C)CC(=O)O	inactive	77.2 µM (active)		inactive			inactive	inactive	1.62% [at 10.5 µM] (inactive)		
Cc1cc(C)cc(O)c1	inactive	inactive	inactive	inactive		inactive		inactive		inactive	inactive
CCCCCCCC(=O)O	inactive	inactive	inactive	inactive							
C=CC(=O)NCOCCCC	inactive	inactive	inactive	inactive		inactive					
OCC(O)CS (stereo unspecified)	inactive	inactive	inactive	inactive	inactive	inactive	inactive	inactive			
NC(=O)c1ncn([C@@H]2O[C@H](CO)[C@@H](O)[C@H]2O)n1	inactive	inactive	inactive	inactive	7.23 µM (active)		inactive				
C=CC(C)(C)C	inactive	inactive	inactive	inactive	inactive		inactive	inactive		inactive	inactive
Cc1ccc(Cl)cc1	inactive	inactive	inactive	inactive	inactive		inactive	inactive			
Nc1cccc(N)n1	inactive	inactive	inactive	inactive	inactive		inactive				
CC(O)CNCC(C)O (stereo unspecified)	inactive	inactive	inactive	inactive	inactive	inactive		inactive			
CCOC(=O)c1ccc(O)cc1	inactive	inactive	inactive	inactive	inactive		inactive	inactive			
OB(O)O	inactive	inactive	inactive	inactive	inactive	inactive		inactive		inactive	inactive
CC(=O)OCCC(C)C	inactive	inactive	inactive	inactive	inactive		inactive			inactive	inactive
COc1c(Cl)ccc(Cl)c1C(=O)O	inactive	inactive	inactive	inactive		inactive		inactive			
COCN(COC)c1nc(N(COC)COC)nc(N(COC)COC)n1	inactive	inactive	inactive	inactive		inactive		inactive		inactive	inactive
Cc1ccccc1Cl	inactive	inactive	inactive	inactive	inactive	inactive	inactive	inactive			
CS(=O)(=O)c1ccc(Cl)cc1	inactive	inactive	inactive	inactive	inactive			inactive		inactive	inactive
NC(N)=S	inactive	inactive	inactive	inactive	inactive	inactive		inactive			

Structure (SMILES)	Potency [1]	Potency [2]	Potency [3]	Potency [4]	Potency [5]	Potency [6]	Potency [7]	Potency [8]	activity change, negative = inhibition [2]	Potency [9]	Potency [10]
CCCOC(=O)NCCCN(C)C	inactive	inactive	inactive	inactive	inactive	inactive	inactive	inactive			
O=[N+]([O-])c1cc(C(F)(F)F)ccc1Cl	inactive	inactive	inactive	inactive	inactive	inactive		inactive		inactive	inactive
COc1ccc2cc3[n+](cc2c1OC)CCc1cc2c(cc1-3)OCO2	27.5 µM (active)	inactive	inactive	inactive	inactive	inactive	inactive			3.88 µM (active) and 7.5 µM (active)	inactive
CCCCC(=O)O	inactive	inactive	inactive	inactive		inactive		inactive			
COc1ccccc1[N+](=O)[O-]	inactive	inactive	inactive	inactive	inactive	inactive	inactive			inactive	inactive
OCc1ccc(Cl)cc1Cl	inactive	inactive	inactive	inactive		inactive	inactive				
Nc1nc(N)c2nc(-c3ccccc3)c(N)nc2n1	inactive	40.4 µM (active) and 39.9 µM (active)	inactive	inactive	inactive		inactive	inactive		inactive	inactive
COC(=O)/C=C\C(=O)OC	inactive	inactive	inactive	inactive	inactive	inactive		inactive		inactive	inactive
CC(COCC(C)OC(=O)c1ccccc1)OC(=O)c1ccccc1 (stereo unspecified)	inactive	inactive	inactive	inactive		inactive				inactive	inactive
COc1cc(NC(=O)CC(C)=O)c(OC)cc1Cl	inactive	inactive	inactive	inactive	inactive		inactive	inactive		38.7 µM (active)	inactive
N[C@@H](Cc1cc(I)c(Oc2ccc(O)c(I)c2)c(I)c1)C(=O)O	inactive	inactive	inactive	inactive		inactive and 56.7 µM (active)		inactive			
O=[N+]([O-])c1ccccc1C(F)(F)F	inactive	inactive	inactive	inactive	inactive	inactive	inactive	inactive		inactive	inactive
CCOC(=O)CC(=O)OCC	inactive	inactive	inactive	inactive			inactive	inactive			
CC(=O)OC[C@H]1O[C@@](COC(C)=O)(O[C@H]2O[C@H](COC(C)=O)[C@@H](OC(C)=O)[C@H](OC(C)=O)[C@H]2OC(C)=O)[C@@H](OC(C)=O)[C@@H]1OC(C)=O	inactive	inactive	inactive	inactive			inactive	inactive			
C=C(C)CC(C)(C)C	inactive	inactive	inactive	inactive			inactive	inactive			
O=C(O)Cc1c[nH]c2ccccc12	inactive	inactive		inactive		inactive	inactive	inactive		inactive	inactive
CCCCCNCCCCC	inactive	inactive	inactive	inactive				inactive			
O=C1CCCCCCCCCCC1	inactive	inactive		inactive	inactive	inactive		inactive			
CC(=O)OC/C=C(\C)CCC=C(C)C	inactive	inactive	inactive	inactive				inactive			
CCCN(CCC)C(=O)SCC	inactive	inactive	inactive	inactive			inactive	inactive			
CC(CN1c2ccccc2Sc2ccccc21)N(C)C (stereo unspecified)	69.3 µM (active) and 61.1 µM (active)	inactive	54.5 µM (active)		inactive	inactive		inactive		inactive	inactive
CCCCCCCCCCCCCC(=O)O	inactive	50.1 µM (active)		inactive	inactive	inactive	inactive	inactive		inactive	inactive
CC(=O)OCc1ccc2c(c1)OCO2	inactive	inactive		inactive	inactive		inactive	inactive		inactive	inactive
O=c1c(O)c(-c2ccc(O)c(O)c2)oc2cc(O)cc(O)c12	43.6 µM (active) and 27.3 µM (active) and inactive	35.9 µM (active) [middle of 4 runs]	inactive				inactive and 24.3 µM (active)	inactive			
CC(=O)c1nccs1	inactive	inactive		inactive	inactive	inactive	inactive	inactive			
COC(=O)CCCCC(=O)OC	inactive	inactive	inactive	inactive			inactive				
